Consider 50 molecules from PubChem BioAssay AID1332 (Southern Research Institute, 2008).

Converted amounts (≈) assume the structure as drawn. Among all 1,100 compounds or so, about 170 (15%) were called active. How the calls were made is not given here. A selection follows. Where only a bound is given, the exact number is not on record here.

The nature of this experiment: Mycobacterium tuberculosis H37Rv growth inhibition, confirmatory dose response, cytotoxicity (AID 1332).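 On CC50: Vero cells exposed to compounds for 72 hours.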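 On IC50: bacteria incubated 7 days before adding Alamar blue readout reagent.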 The settings on record: M. tuberculosis H37Rv growth inhibition; CC50: measured here: Vero cell cytotoxicity; IC50: measured here: IC50 H37Rv replicates.
`CC1=C(C(=O)O)N2C(=O)[C@@H](NC(=O)[C@H](N)c3ccc(O)cc3)[C@H]2SC1`: the half-inhibitory concentration (IC50) (usually the concentration at which inhibition is half-maximal) was > 20 µg/mL and the result was inactive.

Take `O=C(O)C1CCCNC1` (stereo not drawn): the IC50 is > 20 µg/mL and the call was inactive.

Regarding `COc1ccc2cc3[n+](cc2c1OC)CCc1cc2c(cc1-3)OCO2`, the IC50 is > 20 µg/mL and the result was inactive.

Consider `Cc1cc2cc3c(C)cc(=O)oc3c(C)c2o1`, for which the 50% inhibitory concentration (IC50) was > 20 µg/mL and the outcome was inactive.

For `CCN(CC)CCNC(=O)c1cc(Cl)c(N)cc1OC`, the IC50 was > 20 µg/mL and the result was inactive.

Take `CCC(=O)OCC(=O)C1(OC(=O)CC)[C@H](C)C[C@H]2[C@H]3[C@H]([C@@H](O)C[C@@]21C)[C@@]1(C)C=CC(=O)C=C1C[C@H]3Cl` (stereo partly drawn): the IC50 was > 20 µg/mL and the outcome was inactive.

`COc1ccc2c3c([nH]c2c1)[C@H]1C[C@H]2[C@H](C[C@@H](O)[C@H](OC)[C@H]2C(=O)O)CN1CC3`: the 50% inhibitory concentration (IC50) is > 20 µg/mL and the molecule was called inactive.

Regarding `CCOC(=O)Oc1c(OC)cc(C(=O)O[C@@H]2C[C@@H]3CN4CCc5c([nH]c6cc(OC)ccc56)[C@H]4C[C@@H]3[C@H](C(=O)OC)[C@H]2OC)cc1OC`, the IC50 is 7.94 µg/mL (≈ 11.9 µM) and the call was active.

Turning to `COC(=O)[C@H]1[C@H]2C[C@@H]3c4[nH]c5cc(OC)ccc5c4CCN3C[C@H]2C[C@@H](OC(=O)/C=C/c2cc(OC)c(OC)c(OC)c2)[C@@H]1OC`, the CC50 (as a rule, the concentration that lowers cell viability or growth by half) was > 6 µg/mL; the IC50 is 4.23 µg/mL (≈ 6.67 µM); the molecule was called active.

As for `CO[C@H]1C=C2CCN(C)[C@H]2C2c3cc4c(cc3C(=O)O[C@@H]21)OCO4` (stereo partly drawn), the IC50 is > 20 µg/mL and the outcome was inactive.

Take `Nc1ccc(S(=O)(=O)c2ccc(N)cc2)cc1`: the IC50 came to 9.09 µg/mL (≈ 36.6 µM) and the call was active.

Take `CC(=O)Nc1cc2ccccc2oc1=O`: the IC50 is > 20 µg/mL and the molecule was classed as inactive.

Take `COc1cnc(NS(=O)(=O)c2ccc(N)cc2)nc1`: the IC50 was > 20 µg/mL and the call was inactive.

As for `CC(C(=O)O)c1ccc(N2Cc3ccccc3C2=O)cc1` (stereo not drawn), the IC50 is > 20 µg/mL and the molecule was called inactive.

On to `CC1(C)S[C@@H]2[C@H](NC(=O)[C@H](N)c3ccccc3)C(=O)N2[C@H]1C(=O)O`, for which the IC50 was > 20 µg/mL and the result was inactive.

For the molecule `Cc1cccc(N(C)C(=S)Oc2ccc3ccccc3c2)c1`, the IC50 was > 20 µg/mL and the result was inactive.

For `CNCCCC1c2ccccc2C=Cc2ccccc21`, the cytotoxic concentration (CC50) was > 6 µg/mL, the 50% inhibitory concentration (IC50) was 17.4 µg/mL (≈ 66 µM) and the outcome was active.

`COc1cc(C(=O)OCCCN2CCCN(CCCOC(=O)c3cc(OC)c(OC)c(OC)c3)CC2)cc(OC)c1OC`: the IC50 is > 20 µg/mL and the call was inactive.

For the molecule `CC[C@@H](C(=O)[C@@H](C)[C@@H](O)[C@H](C)CCc1ccc(C)c(O)c1C(=O)O)[C@H]1O[C@](CC)([C@H]2CC[C@](O)(CC)[C@H](C)O2)C[C@@H]1C`, the CC50 was > 6 µg/mL, the IC50 turned out to be 6.19 µg/mL (≈ 10.5 µM) and the molecule was called active.

As to `CC1(C)S[C@@H]2[C@H](NC(=O)C(C(=O)O)c3ccsc3)C(=O)N2[C@H]1C(=O)O` (stereo partly drawn), the IC50 is > 20 µg/mL and the molecule was classed as inactive.

In the case of `CC(C)(C)NCC(O)COc1cccc2c1CC(O)C(O)C2` (stereo not drawn), the IC50 was > 20 µg/mL and the outcome was inactive.

As for `CCCCN(CCCC)CCCOC(=O)c1ccc(N)cc1`, the IC50 is > 20 µg/mL and the result was inactive.

For `CN1C(CC(O)c2ccccc2)CCCC1CC(O)c1ccccc1` (stereo not drawn), the IC50 is > 20 µg/mL and the result was inactive.

For `CCN1C[C@]2(COC)CC[C@H](OC)[C@@]34C1[C@]1(OCO[C@@]15C[C@H](OC)[C@H]1C[C@@H]3[C@@H]5[C@H]1OC)[C@@H](O)[C@H]24`, the IC50 was > 20 µg/mL and the molecule was called inactive.

As to `CCn1cc(C(=O)O)c(=O)c2cnc(N3CCCC3)nc21`, the IC50 was > 20 µg/mL and the molecule was classed as inactive.

As to `CCCNC(C)C(=O)Nc1c(C)csc1C(=O)OC` (stereo not drawn), the IC50 is > 20 µg/mL and the molecule was classed as inactive.

Consider `COC(=O)C1=CO[C@@H](C)[C@H]2CN3CCc4c([nH]c5ccccc45)[C@@H]3C[C@H]12`, for which the IC50 was > 20 µg/mL and the molecule was classed as inactive.

In the case of `CC(=O)Oc1ccc(C(c2ccc(OC(C)=O)cc2)c2ccccn2)cc1`, the IC50 was > 20 µg/mL and the call was inactive.

As for `C/C=C(\C)C(=O)O[C@H]1[C@H](OC(C)=O)[C@@]2(CO)C(CC1(C)C)C1=CC[C@@H]3[C@@]4(C)CC[C@H](O[C@@H]5O[C@H](C(=O)O)[C@@H](O[C@@H]6O[C@H](CO)[C@@H](O)[C@H](O)[C@H]6O)[C@H](O)[C@H]5O[C@@H]5O[C@H](CO)[C@@H](O)[C@H](O)[C@H]5O)[C@](C)(CO)C4CC[C@@]3(C)[C@]1(C)C[C@H]2O` (stereo partly drawn), the IC50 is > 20 µg/mL and the molecule was called inactive.

As for `CC(C)(Sc1cc(C(C)(C)C)c(O)c(C(C)(C)C)c1)Sc1cc(C(C)(C)C)c(O)c(C(C)(C)C)c1`, the IC50 was > 20 µg/mL and the call was inactive.

With `Nc1ccc(S(N)(=O)=O)cc1`, the IC50 is > 20 µg/mL and the molecule was called inactive.

Take `CN(C)C/C=C(\c1ccc(Br)cc1)c1cccnc1`: the IC50 was > 20 µg/mL and the molecule was called inactive.

On to `COC(=O)[C@H]1[C@H]2C[C@@H]3c4[nH]c5cc(OC)ccc5c4CCN3C[C@H]2C[C@@H](OC(=O)c2cc(OC)c(OC)c(OC)c2)[C@@H]1OC`, for which the IC50 came out at 2.32 µg/mL (≈ 3.81 µM) and the molecule was called active.

Consider `Cc1onc(-c2c(F)cccc2Cl)c1C(=O)N[C@@H]1C(=O)N2C(C(=O)O)C(C)(C)S[C@H]12` (stereo partly drawn), for which the IC50 is > 20 µg/mL and the molecule was classed as inactive.

With `COC(=O)[C@H]1[C@H]2C[C@H]3c4[nH]c5ccccc5c4CCN3C[C@H]2CC[C@@H]1O`, the IC50 is > 20 µg/mL and the outcome was inactive.

For `CO[C@H]1C[C@H](O[C@H]2[C@H](C)[C@@H](O[C@@H]3O[C@H](C)C[C@H](N(C)C)[C@H]3OC(C)=O)[C@@H](C)C[C@@]3(CO3)C(=O)[C@H](C)[C@@H](OC(C)=O)[C@@H](C)[C@@H](C)OC(=O)[C@@H]2C)O[C@@H](C)[C@@H]1OC(C)=O`, the IC50 is > 20 µg/mL and the call was inactive.

Turning to `COc1c2c(nc3ccccc13)OC(C(C)(O)CO)C2` (stereo not drawn), the IC50 is > 20 µg/mL and the call was inactive.

Consider `CC(=O)[C@H]1CC[C@H]2[C@@H]3C=CC4=CC(=O)CC[C@@]4(C)[C@@H]3CC[C@]12C`, for which the half-inhibitory concentration (IC50) is > 20 µg/mL and the molecule was called inactive.

With `CC(=O)N(CC(C)C(=O)O)c1c(I)cc(I)c(N)c1I` (stereo not drawn), the 50% inhibitory concentration (IC50) was > 20 µg/mL and the outcome was inactive.

Regarding `CC(C)(C)NCC(O)COc1cccc2c1CCC(=O)N2` (stereo not drawn), the IC50 is > 20 µg/mL and the molecule was called inactive.

As for `COc1ncnc(NS(=O)(=O)c2ccc(N)cc2)c1OC`, the IC50 is > 20 µg/mL and the molecule was classed as inactive.

With `CC[N+](CC)(CC(=O)Nc1c(C)cccc1C)Cc1ccccc1`, the IC50 was > 20 µg/mL and the outcome was inactive.

In the case of `CC1CS(=O)(=O)CCN1N=Cc1ccc([N+](=O)[O-])o1` (stereo not drawn), the IC50 is 2.74 µg/mL (≈ 9.55 µM) and the molecule was called active.

Turning to `C[C@H](O)C(=O)Nc1c(I)c(C(=O)NC(CO)CO)c(I)c(C(=O)NC(CO)CO)c1I`, the IC50 is > 20 µg/mL and the result was inactive.

Regarding `O=C(O)CCC(=O)Nc1ccc(S(=O)(=O)Nc2nccs2)cc1`, the IC50 is > 20 µg/mL and the call was inactive.

On to `COC(=O)[C@H]1[C@H]2C[C@H]3c4[nH]c5ccccc5c4CCN3C[C@@H]2CC[C@@H]1O`, for which the IC50 is > 20 µg/mL and the result was inactive.

On to `COc1cc(NS(=O)(=O)c2ccc(N)cc2)nc(OC)n1`, for which the IC50 was determined as 12.6 µg/mL (≈ 40.7 µM) and the result was active.

On to `COC(=O)[C@@H]1[C@H]2C[C@H]3c4[nH]c5ccccc5c4CCN3C[C@@H]2CC[C@@H]1O`, for which the IC50 was > 20 µg/mL and the result was inactive.

Regarding `CNCC(O)C(O)C(O)C(O)CO` (stereo not drawn), the IC50 is > 20 µg/mL and the outcome was inactive.

In the case of `CN[C@H](CC(C)C)C(=O)N[C@H]1C(=O)N[C@@H](CC(N)=O)C(=O)N[C@H]2C(=O)N[C@H]3C(=O)N[C@H](C(=O)N[C@H](C(=O)O)c4cc(O)cc(O)c4-c4cc3ccc4O)[C@H](O)c3ccc(c(Cl)c3)Oc3cc2cc(c3O[C@@H]2OC(CO)[C@@H](O)[C@H](O)[C@H]2O[C@H]2C[C@](C)(N)[C@H](O)[C@H](C)O2)Oc2ccc(cc2Cl)[C@H]1O` (stereo partly drawn), the IC50 is 1.06 µg/mL (≈ 0.732 µM) and the outcome was active.
